Out of some 400,000 compounds screened, about 5,500 (1.4%) were called active. Roughly 9% stayed inconclusive and do not appear here. Many of the other results were omitted from the sample, so actives are more common in it than they were. Unmarked numbers belong to inactive results. Calls follow the shape of the dose curve; as a rule, active = well fitted cell-killing curve with a large enough effect; inconclusive = small, poorly fitted or top-dose-only effect, or effect the other way; inactive = flat fitted curve, though single readings scatter.
Assay: qHTS assay for MDR1-selective chemotherapeutics: Primary screen using the parental adenocarcinoma cell KB-3-1; also: nearly all actives have a fitted effect of over 60% in size
Conditions: KB-3-1 viability, CellTiter-Glo ATP luminescence, 72 h; series mostly up to 46.1 µM; activity change, negative = cytotoxic: at the top concentration
Summary of the method: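 Viability of parental KB-3-1 cells, measured by CellTiter-Glo luminescence, followed a 72 h incubation at 37 °C with pinned compounds in phenol-red-free DMEM containing 10% FBS.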
% is scaled to controls: 0 for no effect and ±100 for the full control effect; potency is read from the fitted curve at half-maximal effect.

SMILES | Potency | activity change, negative = cytotoxic [%]
COc1cc(OC)c(N2CC(C(=O)Nc3cc(Cl)ccc3N3CCOCC3)CC2=O)cc1Cl (centres undefined) | 5.8 µM (active) | –
CCCn1ccc2c(OCC(=O)NCc3ccc(F)cc3)cccc2c1=O | – | 2.13
CCN(Cc1ccccc1)S(=O)(=O)c1ccc2c(c1)CCCN2C(C)=O | – | 4.43
Cc1ccc(CN2CCC(CNC(=O)c3cnn(-c4ccccc4Cl)c3C3CCN(C(=O)OC(C)(C)C)CC3)CC2)cc1 | – | -10
O=c1oc2ccccc2cc1-c1cn(-c2ccccc2)c(=S)[nH]1 | 3.66 µM (active) | –
Nc1nnc2c(C(F)(F)F)nc3ccccc3n12 | – | -3.46
COc1ccc2sc(-c3ccc(N(C)C)cc3)c(C#CCO)c2c1 | 16.4 µM (active) | –
CCOC(=O)c1ccc(NC(=O)CCn2cnnn2)cc1 | – | 8.4
Cc1ccc(S(=O)(=O)N(CC(=O)Nc2cccc([N+](=O)[O-])c2)Cc2ccc(Cl)cc2)cc1 | – | -5
O=C(CSc1oc(-c2ccco2)nc1S(=O)(=O)c1ccc(Cl)cc1)c1ccccc1 | – | 2
O=C(COC(=O)c1ccccc1OCCOc1ccccc1)Nc1cccc(Br)c1 | – | 0
COc1ccc(Cn2c(-c3ccc(Cl)cc3)c[n+]3ccccc23)cc1 | 3.66 µM (active) | –
Cc1nc(N=C(N)N)nc2c(C)cccc12 | 10.3 µM (active) | –
CCOC(=O)c1ccccc1NC(=O)CCc1c(C)nc2c(c1C)c(=O)n(C)c(=O)n2C | – | 2.75
CC(=O)c1c(C)oc2ccc(NS(=O)(=O)c3ccc(C(=O)O)cc3)cc12 | – | 19.3
CCc1cccc(C)c1NS(=O)(=O)c1ccc(-c2cc(C)no2)s1 | 1.16 µM (active) | –
COc1ccc(NC(=S)SC)cc1OC | – | -0.174
Fc1ccc(C(Nc2ccc(Cl)c(C(F)(F)F)c2)c2nnc(-c3ccccc3)o2)cc1 (centres undefined) | – | -5.25
COC(=O)c1cc(OCC(=O)NC2CCCc3ccccc32)cc(C(=O)OC)c1 (centres undefined) | – | 5.25
COc1cc(NC(=O)c2cc(C3CC3)nc3c2c(C)nn3-c2ccccc2)cc(OC)c1 | – | 2.42
COc1cccc(Cn2c(SCc3ccc(C(=O)N4CCC(C)CC4)cc3)nc3ccncc32)c1 | – | 3.38
COc1ccc(CNC(=O)C2=Cc3cccc(OC)c3OC2)cc1OC | – | 12.4
O=C(Nc1ccc2c(c1)CCC2)c1cccc(S(=O)(=O)N2CCN(c3ccc(F)cc3)CC2)c1 | – | -4.84
CC(C)(O)c1ccccc1CC[C@H](SCC1(CC(=O)O)CC1)c1cccc(/C=C/c2ccc3ccc(Cl)cc3n2)c1 | – | 7.37
O=C(Nc1cc(S(=O)(=O)N2CCCCC2)ccc1Cl)C1COc2ccccc2O1 (centres undefined) | – | -5.56

SMILES | Potency | activity change, negative = cytotoxic [%]
CCc1cc2c(NC(Cc3ccccc3)C(=O)O)ncnc2s1 (centres undefined) | – | 16.8
COc1ccc(Cn2c(=O)sc3ccccc32)cc1OC | 14.6 µM (active) | –
CC(C)(O)C#Cc1ccc(CN2CCC(CO)(CCc3ccccc3)CC2)cc1 | – | -3.77
CCOC(=O)C1CCCN(C(=O)c2ccc(-n3ccc4ccccc43)s2)C1 (centres undefined) | – | 4.41
Cc1oc2ccc(O)c(CN3CCOCC3)c2c1C(=O)Nc1cccc(Cl)c1C | – | 6.77
CCS(=O)(=O)N1CCc2cc(C(=O)N3CCN(c4ccccc4OC)CC3)ccc21 | 14.6 µM (active) | –
Cc1nn(CC(=O)O)c(=O)c2cc3cc(F)ccc3n12 | – | -16.2
Cc1cc2c(cc1C)C(c1cccc(OC(C)C)c1)CC(=O)N2 (centres undefined) | – | 1.83
O=C(CCNC(=O)c1ccc(Cl)cc1)NC1CCCc2ccccc21 (centres undefined) | 7.31 µM (active) | –
Cc1ccc(C(=O)COC(=O)C(Cc2c[nH]c3ccccc23)NC(=O)c2ccc(Br)cc2)cc1 (centres undefined) | – | 16.8
CCC(O)CNc1nc(-n2nc(C)cc2C)nc2sc3c(c12)CC(C)(C)OC3 (centres undefined) | – | 14.5
COc1ccccc1NC(=O)c1cc(N2C(=O)C3C4CCC(C4)C3C2=O)ccc1Cl (centres undefined) | – | 26.6
CN(Cc1cn(Cc2ccc(C(F)(F)F)cc2)nn1)C1CN(Cc2cn(Cc3ccc(C(F)(F)F)cc3)nn2)S(=O)(=O)C1 (centres undefined) | 10.3 µM (active) | –
COc1cccc(-c2cc(NC(C)=O)c3ncc(-c4cccc(C(C)=O)c4)n3c2)c1 | – | 0
Cc1cccc(-c2nnc(SCC(=O)N3CCCc4ccccc43)o2)c1 | – | 0.542
CCOCCOC(=O)C1=C(C)NC(=O)NC1c1ccc2c(c1)OCO2 (centres undefined) | – | -14.7
NNC(=O)C1CCCn2c1nc1sc3c(c1c2=O)CCCC3 (centres undefined) | – | 0.859
COc1ccccc1CCNS(=O)(=O)c1cn(C)nc1C | – | -4.69
O=C(NCc1ccccc1)C(=O)NCC(c1ccco1)S(=O)(=O)c1ccc(Cl)cc1 (centres undefined) | – | -21.5
CCOC(=O)c1cc(-c2ccc(OC)c(S(=O)(=O)Nc3ccc(OC)cc3OC)c2)on1 | – | 3.89
CCn1cc(C(=O)OCC(=O)Nc2cc(C)cc(C)c2)c(=O)c2ccc(C)nc21 | – | 12.9
O=C1CCCc2c1[nH]c1ccc(Br)cc21 | 0.651 µM (active) | –
Cc1cc(-c2ccc(S(=O)(=O)N3CCc4ccccc4C3)s2)on1 | – | 5.38
CCOc1ccc(Br)cc1CSC(=N)N | 23.1 µM (active) | –
